The text below walks through data of article PMC7862700, “An all-to-all approach to the identification of sequence-specific readers for epigenetic DNA modifications on cytosine”.

What all share (assay): DAPPL (digital affinity profiling via proximity ligation, sequencing); 10 mM Tris-HCl pH 7.5, 50 mM NaCl, 1 mM DTT, 4% glycerol, room temperature, 30 min; GST-TFs on glutathione beads, 16-mer random dsDNA library, 0.1% formaldehyde crosslink after washing; high values mean tight binding
Assay [1] deals with T1, FLI1 (Homo sapiens, UniProt Q01543 1-452).
T1 sequence: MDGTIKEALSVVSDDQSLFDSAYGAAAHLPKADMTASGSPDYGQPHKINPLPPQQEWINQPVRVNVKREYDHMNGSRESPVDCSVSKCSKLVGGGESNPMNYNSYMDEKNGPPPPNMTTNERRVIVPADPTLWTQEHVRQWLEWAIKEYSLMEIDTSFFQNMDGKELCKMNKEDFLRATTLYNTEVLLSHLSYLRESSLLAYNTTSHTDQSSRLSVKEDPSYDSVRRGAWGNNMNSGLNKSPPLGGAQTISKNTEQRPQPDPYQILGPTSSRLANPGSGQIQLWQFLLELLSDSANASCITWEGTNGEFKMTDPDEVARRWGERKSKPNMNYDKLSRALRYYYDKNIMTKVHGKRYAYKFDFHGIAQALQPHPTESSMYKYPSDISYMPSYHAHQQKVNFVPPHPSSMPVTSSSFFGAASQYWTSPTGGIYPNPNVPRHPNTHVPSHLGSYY
The following applies: protein: recombinant; tags: N-terminal GST; dsDNA, one strand shown. A digest of the protocol: (§1)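 The binding signal reported is, for every hexamer, its read frequency for a factor over its read frequency for the tag-only sample. Reads came from pools of yeast-expressed, GST-fused human transcription factors on glutathione beads, barcoded with DNA and mixed with that sample, which were incubated with 200 nmole of a random double-stranded 16-mer DNA library in Tris/NaCl/DTT/glycerol buffer at room temperature for 30 min. After washing, the pools were crosslinked with 0.1% formaldehyde, proximity-ligated with BsaI/T4 ligase for 1 h at 37 °C, PCR-amplified and sequenced on an Illumina NextSeq500.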

The target in assay [2] is T2, ELK1 (Homo sapiens, UniProt P19419 1-428).
T2 sequence: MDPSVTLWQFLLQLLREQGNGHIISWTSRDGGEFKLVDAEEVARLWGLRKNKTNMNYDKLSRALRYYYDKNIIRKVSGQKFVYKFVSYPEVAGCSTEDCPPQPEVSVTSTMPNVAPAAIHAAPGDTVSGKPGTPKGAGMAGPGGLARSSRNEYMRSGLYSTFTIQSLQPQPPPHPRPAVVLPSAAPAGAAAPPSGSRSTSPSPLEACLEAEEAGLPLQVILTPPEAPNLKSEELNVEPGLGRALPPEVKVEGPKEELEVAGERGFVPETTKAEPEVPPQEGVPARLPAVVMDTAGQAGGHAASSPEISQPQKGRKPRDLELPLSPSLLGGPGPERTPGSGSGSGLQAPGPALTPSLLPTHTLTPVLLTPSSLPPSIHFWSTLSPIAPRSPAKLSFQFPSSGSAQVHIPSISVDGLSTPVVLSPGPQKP
The conditions noted are these: protein: recombinant; tags: N-terminal GST; dsDNA, one strand shown. The essentials:
as §1

Assay [3] deals with T3, GABPA (Homo sapiens, UniProt Q06546 1-454).
T3 sequence: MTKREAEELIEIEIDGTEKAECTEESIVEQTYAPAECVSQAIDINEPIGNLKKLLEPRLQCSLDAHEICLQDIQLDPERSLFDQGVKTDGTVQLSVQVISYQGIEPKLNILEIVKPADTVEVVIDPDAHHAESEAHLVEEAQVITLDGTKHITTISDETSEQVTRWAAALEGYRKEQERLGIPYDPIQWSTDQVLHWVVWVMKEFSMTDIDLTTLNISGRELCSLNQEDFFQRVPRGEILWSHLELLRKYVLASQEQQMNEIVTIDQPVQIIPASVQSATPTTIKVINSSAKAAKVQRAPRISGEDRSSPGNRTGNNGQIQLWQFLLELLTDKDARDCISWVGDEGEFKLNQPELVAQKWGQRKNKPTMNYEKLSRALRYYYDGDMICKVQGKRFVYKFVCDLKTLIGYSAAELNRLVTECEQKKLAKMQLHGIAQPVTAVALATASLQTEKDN
The conditions noted are these: protein: recombinant; tags: N-terminal GST; dsDNA, one strand shown. A digest of the protocol:
as §1

The target of assay [4] is T4, ERG (Homo sapiens, UniProt P11308 1-479).
T4 sequence: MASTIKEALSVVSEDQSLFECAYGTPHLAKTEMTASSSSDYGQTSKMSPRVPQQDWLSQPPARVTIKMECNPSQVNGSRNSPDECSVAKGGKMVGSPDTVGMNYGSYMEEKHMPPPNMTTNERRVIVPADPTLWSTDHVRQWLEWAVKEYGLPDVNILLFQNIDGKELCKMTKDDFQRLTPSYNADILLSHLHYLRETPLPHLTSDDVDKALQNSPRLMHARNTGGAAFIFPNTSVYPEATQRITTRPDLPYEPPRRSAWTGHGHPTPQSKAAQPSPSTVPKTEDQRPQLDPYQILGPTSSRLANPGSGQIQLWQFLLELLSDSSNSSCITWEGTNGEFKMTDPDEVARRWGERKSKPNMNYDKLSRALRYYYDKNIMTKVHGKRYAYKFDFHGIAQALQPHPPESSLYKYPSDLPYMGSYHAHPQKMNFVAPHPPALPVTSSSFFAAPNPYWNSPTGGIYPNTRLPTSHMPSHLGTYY
The following applies: protein: recombinant; tags: N-terminal GST; dsDNA, one strand shown. The essentials:
as §1

For assay [5], the target named is ELF1 (Homo sapiens, UniProt P32519 1-619). The conditions noted are these: protein: recombinant; tags: N-terminal GST; dsDNA, one strand shown. The essentials: as §1
Sequence of ELF1 (P32519 whole entry): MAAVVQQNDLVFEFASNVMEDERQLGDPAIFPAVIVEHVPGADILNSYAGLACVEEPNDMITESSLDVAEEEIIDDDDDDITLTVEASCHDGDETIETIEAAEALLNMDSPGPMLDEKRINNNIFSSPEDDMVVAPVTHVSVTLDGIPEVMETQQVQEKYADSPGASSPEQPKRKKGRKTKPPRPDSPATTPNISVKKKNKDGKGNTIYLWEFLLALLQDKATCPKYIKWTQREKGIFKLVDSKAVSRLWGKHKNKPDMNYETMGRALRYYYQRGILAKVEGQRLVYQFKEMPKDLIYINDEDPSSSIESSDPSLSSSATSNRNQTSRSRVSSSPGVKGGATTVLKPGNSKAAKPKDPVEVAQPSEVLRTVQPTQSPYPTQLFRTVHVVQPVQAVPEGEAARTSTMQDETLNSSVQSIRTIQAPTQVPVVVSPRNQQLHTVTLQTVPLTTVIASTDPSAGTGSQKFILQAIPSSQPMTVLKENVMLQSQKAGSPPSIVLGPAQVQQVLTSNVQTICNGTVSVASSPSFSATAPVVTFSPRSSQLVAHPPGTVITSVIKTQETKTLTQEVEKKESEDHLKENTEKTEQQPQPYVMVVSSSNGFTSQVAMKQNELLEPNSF
The target of assay [6] is T5, EHF (Homo sapiens, UniProt Q9NZC4 1-300).
T5 sequence: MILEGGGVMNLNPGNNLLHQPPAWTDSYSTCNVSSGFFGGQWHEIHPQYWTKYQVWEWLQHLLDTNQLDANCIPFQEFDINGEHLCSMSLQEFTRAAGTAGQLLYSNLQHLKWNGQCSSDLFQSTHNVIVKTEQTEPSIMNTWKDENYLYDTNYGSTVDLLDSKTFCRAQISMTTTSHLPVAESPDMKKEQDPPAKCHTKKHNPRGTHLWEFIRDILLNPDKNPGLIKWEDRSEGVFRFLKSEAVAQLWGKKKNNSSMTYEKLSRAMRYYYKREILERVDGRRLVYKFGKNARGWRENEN
The conditions noted are these: protein: recombinant; tags: N-terminal GST; dsDNA, one strand shown. A digest of the protocol:
as §1

Assay [7] deals with SPI1 (Homo sapiens, UniProt P17947 1-270). The conditions noted are these: protein: recombinant; tags: N-terminal GST; dsDNA, one strand shown. The essentials: as §1
Assay [8] has as its target SPIB (Homo sapiens, UniProt Q01892 1-262). The conditions noted are these: protein: recombinant; tags: N-terminal GST; dsDNA, one strand shown. The essentials: as §1
The target in assay [9] is T6, ELK3 (Homo sapiens, UniProt P41970 1-407).
T6 sequence: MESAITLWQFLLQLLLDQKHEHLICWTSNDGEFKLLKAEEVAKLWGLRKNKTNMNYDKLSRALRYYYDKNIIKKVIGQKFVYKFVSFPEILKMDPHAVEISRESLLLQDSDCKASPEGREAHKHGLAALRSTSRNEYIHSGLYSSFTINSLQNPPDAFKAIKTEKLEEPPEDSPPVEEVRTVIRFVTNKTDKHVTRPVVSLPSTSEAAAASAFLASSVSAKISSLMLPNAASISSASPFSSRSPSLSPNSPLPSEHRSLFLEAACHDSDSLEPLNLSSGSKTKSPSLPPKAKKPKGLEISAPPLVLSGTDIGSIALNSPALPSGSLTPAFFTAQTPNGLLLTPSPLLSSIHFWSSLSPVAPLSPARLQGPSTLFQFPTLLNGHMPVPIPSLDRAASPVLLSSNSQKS
The following applies: protein: recombinant; tags: N-terminal GST; dsDNA, one strand shown. A digest of the protocol:
as §1

Assay [10] has as its target T7, FEV (Homo sapiens, UniProt Q99581 1-238).
T7 sequence: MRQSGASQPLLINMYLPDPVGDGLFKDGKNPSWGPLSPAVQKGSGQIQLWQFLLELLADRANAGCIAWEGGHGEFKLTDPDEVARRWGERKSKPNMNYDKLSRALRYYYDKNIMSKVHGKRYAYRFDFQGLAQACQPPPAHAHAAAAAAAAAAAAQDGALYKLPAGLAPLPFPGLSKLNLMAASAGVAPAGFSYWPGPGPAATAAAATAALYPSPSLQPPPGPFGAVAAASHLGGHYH
The conditions noted are these: protein: recombinant; tags: N-terminal GST; dsDNA, one strand shown. A digest of the protocol:
as §1

For assay [11], the target named is ETV5 (Homo sapiens, UniProt P41161 1-510). The conditions noted are these: protein: recombinant; tags: N-terminal GST; dsDNA, one strand shown. The essentials:
as §1

Assay [12] addresses HSF1 (Homo sapiens, UniProt Q00613 1-529). The following applies: protein: recombinant; tags: N-terminal GST; chain copies: 3; dsDNA, one strand shown. A digest of the protocol:
as §1

Assay [13] addresses T8, SPIC (Homo sapiens, UniProt Q8N5J4 1-248).
T8 sequence: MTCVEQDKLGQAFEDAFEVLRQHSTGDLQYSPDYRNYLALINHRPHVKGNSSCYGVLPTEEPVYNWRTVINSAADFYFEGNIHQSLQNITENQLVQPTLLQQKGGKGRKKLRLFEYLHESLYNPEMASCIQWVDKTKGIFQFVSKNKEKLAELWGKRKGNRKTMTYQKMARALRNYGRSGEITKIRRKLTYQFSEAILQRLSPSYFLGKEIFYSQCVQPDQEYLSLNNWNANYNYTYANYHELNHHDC
The following applies: protein: recombinant; tags: N-terminal GST; dsDNA, one strand shown. A digest of the protocol:
as §1

Assay [14] addresses ELF4 (Homo sapiens, UniProt Q99607 1-663). The conditions noted are these: protein: recombinant; tags: N-terminal GST; dsDNA, one strand shown. A digest of the protocol: as §1
For assay [15], the target named is T9, ETV2 (Homo sapiens, UniProt O00321 1-342).
T9 sequence: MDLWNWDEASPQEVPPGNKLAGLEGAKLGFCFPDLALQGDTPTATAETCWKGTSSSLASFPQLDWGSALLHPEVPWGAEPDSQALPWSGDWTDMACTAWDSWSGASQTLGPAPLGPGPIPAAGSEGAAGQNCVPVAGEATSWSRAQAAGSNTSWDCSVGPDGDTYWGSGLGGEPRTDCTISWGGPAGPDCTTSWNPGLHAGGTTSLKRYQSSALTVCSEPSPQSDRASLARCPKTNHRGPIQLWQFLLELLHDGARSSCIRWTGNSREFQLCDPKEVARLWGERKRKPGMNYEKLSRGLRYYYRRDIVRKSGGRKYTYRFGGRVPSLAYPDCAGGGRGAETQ
The conditions noted are these: protein: recombinant; tags: N-terminal GST; dsDNA, one strand shown. A digest of the protocol:
as §1

Assay [16] concerns the target T10, ELF3 (Homo sapiens, UniProt P78545 1-371).
T10 sequence: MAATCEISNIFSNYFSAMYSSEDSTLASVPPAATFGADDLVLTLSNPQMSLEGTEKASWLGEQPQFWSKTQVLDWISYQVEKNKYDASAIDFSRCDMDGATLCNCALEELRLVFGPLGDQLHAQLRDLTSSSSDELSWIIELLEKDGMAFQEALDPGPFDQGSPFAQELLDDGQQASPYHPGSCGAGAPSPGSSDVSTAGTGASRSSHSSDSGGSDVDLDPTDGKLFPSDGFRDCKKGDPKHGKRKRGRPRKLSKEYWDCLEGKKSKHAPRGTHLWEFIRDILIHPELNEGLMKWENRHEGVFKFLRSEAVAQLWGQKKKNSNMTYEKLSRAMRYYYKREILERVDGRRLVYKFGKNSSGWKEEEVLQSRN
The conditions noted are these: protein: recombinant; tags: N-terminal GST; dsDNA, one strand shown. The essentials: as §1

In assay [17] the target is CRX (Homo sapiens, UniProt O43186 1-299). The following applies: protein: recombinant; tags: N-terminal GST; dsDNA, one strand shown. A digest of the protocol:
as §1

For assay [18], the target named is ETV1 (Homo sapiens, UniProt P50549 1-477). The conditions noted are these: protein: recombinant; tags: N-terminal GST; dsDNA, one strand shown. The essentials:
as §1

Sequence of ETV1 (P50549 whole entry): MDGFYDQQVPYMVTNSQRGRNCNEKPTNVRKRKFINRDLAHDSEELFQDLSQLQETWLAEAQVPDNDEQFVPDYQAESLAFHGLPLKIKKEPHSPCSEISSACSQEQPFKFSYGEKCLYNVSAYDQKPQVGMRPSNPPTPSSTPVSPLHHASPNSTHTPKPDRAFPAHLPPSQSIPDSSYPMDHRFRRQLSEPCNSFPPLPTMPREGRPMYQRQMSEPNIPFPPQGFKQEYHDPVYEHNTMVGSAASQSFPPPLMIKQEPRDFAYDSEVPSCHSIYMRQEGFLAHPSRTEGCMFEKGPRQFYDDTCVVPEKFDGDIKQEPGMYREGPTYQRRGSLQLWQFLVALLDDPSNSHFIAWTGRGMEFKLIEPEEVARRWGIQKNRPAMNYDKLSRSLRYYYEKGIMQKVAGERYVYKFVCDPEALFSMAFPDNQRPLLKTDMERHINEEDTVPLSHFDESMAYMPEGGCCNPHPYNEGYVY
Sequence of HSF1 (Q00613 whole entry): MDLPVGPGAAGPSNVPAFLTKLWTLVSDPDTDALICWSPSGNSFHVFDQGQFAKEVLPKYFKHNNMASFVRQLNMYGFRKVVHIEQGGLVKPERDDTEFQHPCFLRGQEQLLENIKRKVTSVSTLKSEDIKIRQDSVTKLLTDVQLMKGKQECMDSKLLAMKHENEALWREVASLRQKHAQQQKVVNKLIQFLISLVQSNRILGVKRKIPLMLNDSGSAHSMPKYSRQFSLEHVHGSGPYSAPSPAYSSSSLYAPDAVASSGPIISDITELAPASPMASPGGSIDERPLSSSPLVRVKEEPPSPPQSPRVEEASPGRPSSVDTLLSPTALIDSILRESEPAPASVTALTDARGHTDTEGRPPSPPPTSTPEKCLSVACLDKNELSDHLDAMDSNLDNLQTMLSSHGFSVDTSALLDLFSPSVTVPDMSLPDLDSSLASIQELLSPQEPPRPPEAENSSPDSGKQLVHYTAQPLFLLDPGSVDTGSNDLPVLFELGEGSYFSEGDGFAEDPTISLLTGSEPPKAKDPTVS
Sequence of SPIB (Q01892 whole entry): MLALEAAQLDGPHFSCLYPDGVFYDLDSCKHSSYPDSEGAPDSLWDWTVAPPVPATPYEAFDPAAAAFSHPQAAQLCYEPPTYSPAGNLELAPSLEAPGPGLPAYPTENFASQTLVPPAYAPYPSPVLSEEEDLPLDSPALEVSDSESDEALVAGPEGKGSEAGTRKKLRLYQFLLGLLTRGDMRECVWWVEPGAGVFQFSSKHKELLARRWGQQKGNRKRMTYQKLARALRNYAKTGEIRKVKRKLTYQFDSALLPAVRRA
Sequence of CRX (O43186 whole entry): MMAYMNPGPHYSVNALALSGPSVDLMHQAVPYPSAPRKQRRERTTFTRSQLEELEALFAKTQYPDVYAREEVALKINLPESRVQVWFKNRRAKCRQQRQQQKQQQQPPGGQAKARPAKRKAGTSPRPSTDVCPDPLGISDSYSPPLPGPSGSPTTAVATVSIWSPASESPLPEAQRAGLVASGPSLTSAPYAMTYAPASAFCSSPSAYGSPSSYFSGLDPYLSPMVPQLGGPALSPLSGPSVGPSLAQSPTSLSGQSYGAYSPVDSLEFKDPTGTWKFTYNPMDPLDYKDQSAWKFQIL
Sequence of ETV5 (P41161 whole entry): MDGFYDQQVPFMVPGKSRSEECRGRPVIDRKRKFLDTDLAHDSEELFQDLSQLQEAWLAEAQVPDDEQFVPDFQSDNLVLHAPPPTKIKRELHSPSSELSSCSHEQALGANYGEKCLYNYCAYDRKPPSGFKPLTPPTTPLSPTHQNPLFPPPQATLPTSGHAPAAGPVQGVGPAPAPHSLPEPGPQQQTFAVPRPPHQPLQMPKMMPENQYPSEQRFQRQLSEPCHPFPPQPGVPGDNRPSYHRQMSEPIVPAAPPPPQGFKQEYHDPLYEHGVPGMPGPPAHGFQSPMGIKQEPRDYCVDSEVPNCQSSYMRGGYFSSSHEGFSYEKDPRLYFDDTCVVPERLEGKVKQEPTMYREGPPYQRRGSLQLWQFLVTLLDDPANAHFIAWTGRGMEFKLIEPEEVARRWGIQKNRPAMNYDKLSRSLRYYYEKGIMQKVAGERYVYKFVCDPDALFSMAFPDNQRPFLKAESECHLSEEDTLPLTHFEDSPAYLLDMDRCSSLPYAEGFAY
Sequence of ELF4 (Q99607 whole entry): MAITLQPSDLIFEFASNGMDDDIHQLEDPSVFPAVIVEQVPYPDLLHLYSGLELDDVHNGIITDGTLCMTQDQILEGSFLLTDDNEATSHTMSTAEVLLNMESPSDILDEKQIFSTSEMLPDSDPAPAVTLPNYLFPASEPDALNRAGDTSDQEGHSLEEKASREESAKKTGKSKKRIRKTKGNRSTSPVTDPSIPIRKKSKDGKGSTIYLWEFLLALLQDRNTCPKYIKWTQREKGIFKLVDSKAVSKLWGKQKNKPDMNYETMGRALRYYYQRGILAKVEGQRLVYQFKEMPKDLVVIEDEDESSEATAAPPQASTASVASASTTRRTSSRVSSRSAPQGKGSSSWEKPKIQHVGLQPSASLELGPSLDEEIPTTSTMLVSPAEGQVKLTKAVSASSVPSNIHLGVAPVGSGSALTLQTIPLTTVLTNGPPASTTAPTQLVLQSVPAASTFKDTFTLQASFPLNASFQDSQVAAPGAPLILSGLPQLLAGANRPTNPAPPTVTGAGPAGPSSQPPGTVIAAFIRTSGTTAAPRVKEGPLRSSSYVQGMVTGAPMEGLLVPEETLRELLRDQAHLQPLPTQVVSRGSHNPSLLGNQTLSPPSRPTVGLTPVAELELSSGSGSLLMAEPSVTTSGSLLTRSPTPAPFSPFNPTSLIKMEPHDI

Turning to ACTTAG, the binding signal in [1] is 1.04 fold enrichment (6-mer frequency, TF over GST control); in [2] it was 1.06 fold enrichment (6-mer frequency, TF over GST control); in assay [3] it was 1.11 fold enrichment (6-mer frequency, TF over GST control); in assay [4], 1.09 fold enrichment (6-mer frequency, TF over GST control); in [5] it was 1.05 fold enrichment (6-mer frequency, TF over GST control); in assay [6], 1.11 fold enrichment (6-mer frequency, TF over GST control). Further, the binding signal in [7] is 1.05 fold enrichment (6-mer frequency, TF over GST control); in [8] it was 1.11 fold enrichment (6-mer frequency, TF over GST control); in assay [9], 1.17 fold enrichment (6-mer frequency, TF over GST control); in assay [10], 1.03 fold enrichment (6-mer frequency, TF over GST control); in assay [11], 1.16 fold enrichment (6-mer frequency, TF over GST control); in assay [12], 1.27 fold enrichment (6-mer frequency, TF over GST control). In addition, the binding signal in [13] is 1.1 fold enrichment (6-mer frequency, TF over GST control); in [14] it was 1.03 fold enrichment (6-mer frequency, TF over GST control); in assay [15] it was 1.12 fold enrichment (6-mer frequency, TF over GST control); in [16], 1.2 fold enrichment (6-mer frequency, TF over GST control); in assay [17], 1.72 fold enrichment (6-mer frequency, TF over GST control); in assay [18], 1.04 fold enrichment (6-mer frequency, TF over GST control).
